Results from PubChem BioAssay.
Activity calls are given as the source filed them. Rule as the data show it, unless noted: active = inhibition above about 80%; inactive = the rest.

Assay: HTB85 osteosarcoma cell growth inhibition, synergistic combos for chromothripsis tumors, BGB or cisplatin IC20 combos (AID 1671453);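 also: cells exposed for 96 hours before readout; 0% = vehicle DMSO and 100% = high DMSO killing control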
Settings: HTB85 osteosarcoma cells, drug combinations, measured here: with cisplatin IC20, at 5 µM, stronger effect = higher value

Row | SMILES | inhibition [%]
1 | O=c1[nH]cnc2c1ncn2C1CCC(CO)O1 (stereo not drawn) | -50
2 | Cc1cn(C2C=CC(CO)O2)c(=O)[nH]c1=O (stereo not drawn) | -14.5
3 | Nc1ccn(C2CCC(CO)O2)c(=O)n1 (stereo not drawn) | -30.1

Same assay, conditions: HTB85 osteosarcoma cells, drug combinations, single agent, at 5 µM, stronger effect = higher value

Row | SMILES | inhibition [%]
4 | O=c1[nH]cnc2c1ncn2C1CCC(CO)O1 (stereo not drawn) | -11.3
5 | Cc1cn(C2C=CC(CO)O2)c(=O)[nH]c1=O (stereo not drawn) | 6.05
6 | Nc1ccn(C2CCC(CO)O2)c(=O)n1 (stereo not drawn) | -16.7

Assay: CRL2098 osteosarcoma cell growth inhibition, synergistic combos for chromothripsis tumors, BGB or cisplatin IC20 combos (AID 1671454);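 also: cells exposed for 96 h before readout; 0% = vehicle DMSO and 100% = killing by high DMSO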
Settings: CRL2098 osteosarcoma cells, drug combinations, at 0.5 µM, stronger effect = higher value

Row | SMILES | inhibition
7 | O=c1[nH]cnc2c1ncn2C1CCC(CO)O1 (stereo not drawn) | -44.8% (inactive)
8 | Cc1cn(C2C=CC(CO)O2)c(=O)[nH]c1=O (stereo not drawn) | -98.7% (inactive)
9 | Nc1ccn(C2CCC(CO)O2)c(=O)n1 (stereo not drawn) | -61.6% (inactive)

Same assay, conditions: CRL2098 osteosarcoma cells, drug combinations, measured here: combination with BGB at IC20, at 0.5 µM, stronger effect = higher value

Row | SMILES | inhibition [%]
10 | O=c1[nH]cnc2c1ncn2C1CCC(CO)O1 (stereo not drawn) | -57.1
11 | Cc1cn(C2C=CC(CO)O2)c(=O)[nH]c1=O (stereo not drawn) | -91.8
12 | Nc1ccn(C2CCC(CO)O2)c(=O)n1 (stereo not drawn) | -74.6

Same assay, conditions: CRL2098 osteosarcoma cells, drug combinations, measured here: combination with cisplatin at IC20, at 0.5 µM, stronger effect = higher value

Row | SMILES | inhibition [%]
13 | O=c1[nH]cnc2c1ncn2C1CCC(CO)O1 (stereo not drawn) | -26.9
14 | Cc1cn(C2C=CC(CO)O2)c(=O)[nH]c1=O (stereo not drawn) | -105
15 | Nc1ccn(C2CCC(CO)O2)c(=O)n1 (stereo not drawn) | -68.6

Assay: HD-MB03 medulloblastoma cell growth inhibition, synergistic combos for chromothripsis tumors, BGB or cisplatin IC20 combos (AID 1671455; in the data active = inhibition above about 83%;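 also: 0% = vehicle DMSO and 100% = high DMSO as cytotoxic control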)
Settings: HD-MB03 medulloblastoma cells, at 0.5 µM, stronger effect = higher value

Row | SMILES | inhibition
16 | O=c1[nH]cnc2c1ncn2C1CCC(CO)O1 (stereo not drawn) | -5.57% (inactive)
17 | Cc1cn(C2C=CC(CO)O2)c(=O)[nH]c1=O (stereo not drawn) | -18.8% (inactive)
18 | Nc1ccn(C2CCC(CO)O2)c(=O)n1 (stereo not drawn) | -9.09% (inactive)

Same assay, conditions: HD-MB03 medulloblastoma cells, measured here: combo with BGB at IC20, at 0.5 µM, stronger effect = higher value

Row | SMILES | inhibition [%]
19 | O=c1[nH]cnc2c1ncn2C1CCC(CO)O1 (stereo not drawn) | 0.583
20 | Cc1cn(C2C=CC(CO)O2)c(=O)[nH]c1=O (stereo not drawn) | -15.9
21 | Nc1ccn(C2CCC(CO)O2)c(=O)n1 (stereo not drawn) | -13.9

Same assay, conditions: HD-MB03 medulloblastoma cells, measured here: combo with cisplatin at IC20, at 0.5 µM, stronger effect = higher value

Row | SMILES | inhibition [%]
22 | O=c1[nH]cnc2c1ncn2C1CCC(CO)O1 (stereo not drawn) | -5.27
23 | Cc1cn(C2C=CC(CO)O2)c(=O)[nH]c1=O (stereo not drawn) | -28
24 | Nc1ccn(C2CCC(CO)O2)c(=O)n1 (stereo not drawn) | -16.6

Assay: UWB1.289 ovarian carcinoma cell growth inhibition, synergistic combos for chromothripsis tumors, BGB or cisplatin combos (AID 1671456);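 also: cells exposed to compound for four days; 0% = vehicle DMSO and 100% = killing by high DMSO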
Settings: UWB1.289 ovarian carcinoma cells, at 0.5 µM, stronger effect = higher value

Row | SMILES | inhibition
25 | O=c1[nH]cnc2c1ncn2C1CCC(CO)O1 (stereo not drawn) | -1.68% (inactive)
26 | Cc1cn(C2C=CC(CO)O2)c(=O)[nH]c1=O (stereo not drawn) | -10.5% (inactive)
27 | Nc1ccn(C2CCC(CO)O2)c(=O)n1 (stereo not drawn) | 7.61% (inactive)

Same assay, conditions: UWB1.289 ovarian carcinoma cells, measured here: inhibition with BGB combination, at 0.05 µM, stronger effect = higher value

Row | SMILES | inhibition [%]
28 | O=c1[nH]cnc2c1ncn2C1CCC(CO)O1 (stereo not drawn) | -32
29 | Cc1cn(C2C=CC(CO)O2)c(=O)[nH]c1=O (stereo not drawn) | -4.7
30 | Nc1ccn(C2CCC(CO)O2)c(=O)n1 (stereo not drawn) | -29.4

Same assay, conditions: UWB1.289 ovarian carcinoma cells, measured here: inhibition with cisplatin combination, at 0.05 µM, stronger effect = higher value

Row | SMILES | inhibition [%]
31 | O=c1[nH]cnc2c1ncn2C1CCC(CO)O1 (stereo not drawn) | -6.01
32 | Cc1cn(C2C=CC(CO)O2)c(=O)[nH]c1=O (stereo not drawn) | -16.8
33 | Nc1ccn(C2CCC(CO)O2)c(=O)n1 (stereo not drawn) | -3.05
